# Results as given in PubChem BioAssay AID1494158 (National Center for Advancing Translational Sciences (NCATS), 2020).
# Records with an inconclusive call do not appear. Active and inactive are the calls of the source. Calls follow the shape of the full dose curve.
# Assay: VSV-G qHTS counterscreen for inhibitors of SARS-S pseudo-typed particle cell entry
# Conditions: VSV-G pseudotyped particle entry counterscreen, luciferase; series mostly up to 57.1 µM
row,Compound,Potency
1,Cc1nnc2n1-c1sc(CCc3ccc(CC(C)C)cc3)cc1C(c1ccccc1Cl)=NC2C (centres undefined),27.1 µM (active)
2,CC[C@@]1(O)C(=O)OCc2c1cc1n(c2=O)Cc2cc3c(CN(C)C)c(O)ccc3nc2-1,0.383 µM (active)
3,CCCCCCCCCCCC[n+]1ccc2ccccc2c1,1.92 µM (active)
4,O=C1CCc2ccc(OCCCCN3CCN(c4cccc(Cl)c4Cl)CC3)cc2N1,19.2 µM (active)
5,Cc1nnc(C(=O)NC(C)(C)c2nc(C(=O)NCc3ccc(F)cc3)c(O)c(=O)n2C)o1,0.0171 µM (active)
6,C[C@@H](c1nc(-c2ccc(C#N)cc2)cs1)[C@](O)(Cn1cncn1)c1cc(F)ccc1F,21.5 µM (active)
7,Cc1cn([C@H]2C[C@H](N=[N+]=[N-])[C@@H](CO)O2)c(=O)[nH]c1=O,3.41 µM (active)
8,CCn1cc(C(=O)O)c(=O)c2cc(F)c(N3CCNC(C)C3)c(F)c21 (centres undefined),inactive
9,C=C1c2c(Cl)ccc(O)c2C(O)=C2C(=O)[C@@]3(O)C(O)=C(C(N)=O)C(=O)[C@@H](N(C)C)[C@@H]3[C@@H](O)[C@H]12,15.2 µM (active)
10,CC(C)(C)C(=O)OCOP(=O)(COCCn1cnc2c(N)ncnc21)OCOC(=O)C(C)(C)C,0.0681 µM (active)
11,NCCNc1ccc(NCCN)c2c1C(=O)c1ccncc1C2=O,3.41 µM (active)
12,Cc1cc(-n2c(=O)[nH]c(=O)n(C)c2=O)ccc1Oc1ccc(S(=O)(=O)C(F)(F)F)cc1,19.2 µM (active)
13,O=c1ccc2ccccc2o1,inactive
14,CC[C@@H]([C@H](C)O)n1ncn(-c2ccc(N3CCN(c4ccc(OC[C@@H]5CO[C@@](Cn6cncn6)(c6ccc(F)cc6F)C5)cc4)CC3)cc2)c1=O,6.81 µM (active)
15,CNCCCC12CCC(c3ccccc31)c1ccccc12,inactive
16,N#CC(c1ccc(Cl)cc1)c1c(Cl)cc(-n2ncc(=O)[nH]c2=O)cc1Cl (centres undefined),10.8 µM (active)
17,C=C(C)[C@H]1Cc2c(ccc3c2O[C@@H]2COc4cc(OC)c(OC)cc4[C@@H]2C3=O)O1,0.0383 µM (active)

row,Compound,Potency
1,C/C=C(/C)C(=O)O[C@H]1C(C)=CC23C(=O)C(C=C(CO)[C@@H](O)[C@]12O)[C@H]1[C@@H](C[C@H]3C)C1(C)C (some centres undefined),0.215 µM (active)
2,CO[C@@]12[C@H](COC(N)=O)C3=C(C(=O)C(C)=C(N)C3=O)N1C[C@@H]1N[C@@H]12,3.41 µM (active)
3,C[n+]1c2cc(N)ccc2cc2ccc(N)cc21 (tested in a mixture with another compound),4.82 µM (active)
4,CCCN1C[C@H](C)[C@@H](O)[C@](C)(O)[C@@H](CC)OC(=O)[C@H](C)[C@@H](O[C@H]2C[C@@](C)(OC)[C@@H](O)[C@H](C)O2)C(C)[C@@H](O[C@@H]2O[C@H](C)C[C@H](N(C)C)[C@H]2O)[C@](C)(O)C[C@H]1C (some centres undefined),inactive
5,COc1cccc2c1C(=O)c1c(O)c3c(c(O)c1C2=O)C[C@@](O)(C(=O)CO)CC3OC1CC(N2CCOC(OC)C2)C(O)C(C)O1 (some centres undefined),0.108 µM (active)
6,CC(C)OC(=O)OCOP(=O)(CO[C@H](C)Cn1cnc2c(N)ncnc21)OCOC(=O)OC(C)C,0.0961 µM (active)
7,CNC(=O)c1cc(Oc2ccc(NC(=O)Nc3ccc(Cl)c(C(F)(F)F)c3)c(F)c2)ccn1,10.8 µM (active)
8,CC(=O)[C@]1(O)Cc2c(O)c3c(c(O)c2[C@@H](O[C@H]2C[C@H](N)[C@H](O)[C@H](C)O2)C1)C(=O)c1ccccc1C3=O,4.82 µM (active)
9,CC(C)OC(=O)[C@H](C)N[P@](=O)(CO[C@H](C)Cn1cnc2c(N)ncnc21)Oc1ccccc1,0.242 µM (active)
10,COC(=O)C[C@](O)(CCCC(C)(C)O)C(=O)O[C@@H]1C(OC)=C[C@]23CCCN2CCc2cc4c(cc2[C@H]13)OCO4,1.36 µM (active)
11,COc1ccc2cc1Oc1ccc(cc1)C[C@H]1c3c(cc4c(c3Oc3cc5c(cc3OC)CCN(C)[C@@H]5C2)OCO4)CCN1C,21.5 µM (active)
12,COc1cccc2c1C(=O)c1c(O)c3c(c(O)c1C2=O)C[C@@](O)(C(=O)CO)C[C@@H]3O[C@H]1C[C@H](N)[C@@H](O)[C@H](C)O1,4.82 µM (active)
13,CN1CC[C@H](CN2c3ccccc3Sc3ccccc32)C1,inactive
14,C[C@@H]1CCO[C@H]2Cn3cc(C(=O)NCc4ccc(F)cc4F)c(=O)c(O)c3C(=O)N12,0.0054 µM (active)
15,COC(=O)C1=C(C)NC(C)=C(C(=O)OCC(C)C)C1c1ccccc1[N+](=O)[O-] (centres undefined),24.1 µM (active)
16,COc1cc(NS(C)(=O)=O)ccc1Nc1c2ccccc2nc2ccccc12,0.764 µM (active)
17,N/C(=N\N=C\c1ccc(Cl)cc1)N/N=C/c1ccc(Cl)cc1,24.1 µM (active)
